PubChem BioAssay AID463173 (ICCB-Longwood Screening Facility, Harvard Medical School, 2010)
The campaign covered roughly 52,000 compounds. About 1,700 (3.3%) were called active. Shown is part of a subset that was picked to be rich in actives. A number with no mark means an inactive call. Rule as the data show it: active = survival mostly below about 52% (no sharp cut-off); inactive = mostly above about 56%.

Each compound was assayed on Wild type (assay: S. aureus survival, RN4220 and DeltatarO strains – OD600, teichoic acid synthesis inhibitors, primary screen (AID 463173)). Conditions: S. aureus RN4220 wild type/DeltatarO growth, OD600, 18 h, hits give low values, screened at 18.75 µg/mL (by protocol).

With `CCCCOC(=O)CSc1ncnc2sc3c(c12)CCC(C)C3` (stereo unspecified) the survival was 15% (active).
`CCCOC(=O)CSc1ncnc2sc3c(c12)CCC(C)C3` (stereo unspecified) was tested, and the survival was 7% (active).
`CCCCCOC(=O)CSc1ncnc2sc3c(c12)CCC(C)C3` (stereo unspecified) was tested, and the survival was -1% (active).
For `COc1ccccc1Cn1cc(C(=O)c2ccccc2)c(=O)c2cc(OC)c(OC)cc21`, the survival was 10% (active).
In the case of `CC1=C(C(=O)Nc2ccccc2)C(c2ccc[nH]2)n2ncnc2N1` (stereo unspecified), the survival is reported as -3% (active).
For `COc1ccccc1NC(=O)C1=C(C)Nc2ncnn2C1c1cccn1C` (stereo unspecified), the survival was 0% (active).
`COc1ccc(-c2nnc3n2N(C(C)=O)C(c2ccc(Cl)c(Cl)c2)=C(C(C)=O)S3)cc1` was tested, and the survival was -3% (active).
For `CCOc1ccccc1NS(=O)(=O)c1cnc(N)nc1`, the survival was -3% (active).
In the case of `Cc1ccc(C2Nc3ccccc3-n3c(-c4ccccc4)c4c(=O)n(C)c(=O)n(C)c4c32)cc1` (stereo unspecified), the survival is reported as -8% (active).
For `COc1ccc(-c2c3c(=O)n(C)c(=O)n(C)c3c3n2-c2ccccc2NC3c2ccc(OC)cc2)cc1` (stereo unspecified), the survival was 8% (active).
`COc1ccc(C2Nc3ccccc3-n3c(-c4ccccc4)c4c(=O)n(C)c(=O)n(C)c4c32)cc1` (stereo unspecified) was tested, and the survival was -3% (active).

Going from `CCOC(=O)CSc1nc2sc3c(c2c(=O)n1Cc1ccccc1)CC(C)CC3` (stereo unspecified) to `CC1CCc2c(sc3ncnc(NCCOCCO)c23)C1` (stereo unspecified), the survival rises from 68% to 106%.

First: CCCCCOC(=O)CSc1ncnc2c1sc1nc(N3CCOCC3)c3c(c12)CCCC3
Second: CCn1c(=O)c2sccc2n2c(CCCC(=O)N3CCN(c4ccc(OC)cc4)CC3)nnc12
The survival of the first is lower: 61% for the first, 96% for the second.

First: COc1ccccc1C(=O)Nc1nnc(SCc2cc(=O)c3ccccc3[nH]2)s1
Second: COc1ccccc1Cn1cc(C(=O)c2ccc(C)cc2)c(=O)c2cc(C)ccc21
The survival of the first is lower: 72% for the first, 121% for the second.

Going from `COc1ccc(NC(=O)c2cc(C(C)=O)n3ccccc23)cc1Cl` to `COc1ccc(NC(=O)C2=C(C)Nc3ncnn3C2c2cccn2C)cc1` (stereo unspecified), the survival falls from 87% to 85%.

Going from `CCN(c1ccccc1)S(C)(=O)=O` to `CCOc1ccccc1CNS(=O)(=O)c1cnc(N)nc1`, the survival falls from 101% to 55%.

First: Cc1ccn2c(Nc3ccc(C(C)C)cc3)c(-c3cccs3)nc2c1
Second: COc1ccc(NC(=O)C2=C(C)Nc3ncnn3C2c2ccc[nH]2)cc1 (stereo unspecified)
The survival of the first is lower: 53% for the first, 83% for the second.

Going from `Cc1ccc(CNC(=O)C(C)n2nc(C)c3sc4ccccc4c3c2=O)cc1` (stereo unspecified) to `CCn1nc(C)c2c(-c3ccccc3)cc(=O)n(C(C)C(=O)NCc3ccc(C)cc3)c21` (stereo unspecified), the survival rises from 105% to 127%.

Compared with `Cc1ccc(OCC(=O)N(Cc2ccc(N(C)C)cc2)CC2CCCO2)cc1C` (stereo unspecified), `Cc1c(CNC2CCCCCC2)c(C(=O)O)c(C)n1Cc1ccc(F)cc1` is higher in survival: 82% for the first, 98% for the second.

Going from `CCc1ccc(C(=O)c2cn(Cc3ccccc3)c3cc(OC)c(OC)cc3c2=O)cc1` to `COc1ccc(-c2c3c(=O)n(C)c(=O)n(C)c3c3n2-c2ccccc2NC3c2ccccc2OC)cc1` (stereo unspecified), the survival falls from 97% to 64%.

Compared with `O=C(c1ccc2c(c1)OCCO2)N(Cc1cccnc1)c1nc2c(Cl)cccc2s1`, `O=C(Nc1cccc(C(F)(F)F)c1)c1cc(-c2ccc(Cl)s2)nc2ccccc12` is lower in survival: 128% for the first, 100% for the second.

First: CC1=C(C(=O)Nc2ccccc2C)C(c2ccc[nH]2)n2ncnc2N1 (stereo unspecified)
Second: CC1=C(C(=O)Nc2ccccc2)C(c2cccn2C)n2ncnc2N1 (stereo unspecified)
The survival of the first is higher: 99% for the first, 76% for the second.

Compared with `COc1ccc(C2C(=O)N(C3CCCCCC3)CC(=O)N2Cc2ccccc2)cc1` (stereo unspecified), `COc1ccc(-c2c3c(=O)n(C)c(=O)n(C)c3c3n2-c2ccccc2NC3c2ccco2)cc1` (stereo unspecified) is lower in survival: 67% for the first, 57% for the second.

Going from `Cc1ccc(CNC(=O)CN2C(=O)C3CCCCN3c3ccc(C(=O)N4CCCC4)cc32)cc1` (stereo unspecified) to `Cc1cc(C)cc(NC(=O)CN2C(=O)CSc3ccc(S(=O)(=O)N4CCCC4)cc32)c1`, the survival rises from 81% to 88%.

Going from `COc1ccc(-c2ccc(/C=N/NC(N)=O)o2)cc1` to `COc1ccc(C2=C(C(C)=O)Sc3nnc(-c4ccccc4)n3N2C(C)=O)cc1`, the survival falls from 114% to 76%.

First: CC(=O)C1=C(c2ccc(Cl)c(Cl)c2)N(C(C)=O)n2c(nnc2-c2ccccc2)S1
Second: COc1ccc(-c2nc3ccccc3n3c(-c4ccccc4)c4c(=O)n(C)c(=O)n(C)c4c23)cc1
The survival of the first is higher: 83% for the first, 80% for the second.

First: COC(=O)c1c(NC(=O)c2cc3nc(-c4ccc(OC)cc4)cc(C(F)(F)F)n3n2)sc2c1CCCC2
Second: Nc1ncc(S(=O)(=O)Nc2ccc(F)cc2F)cn1
The survival of the first is lower: 73% for the first, 82% for the second.

First: Cn1c(=O)c2c(-c3ccccc3)n3c(c2n(C)c1=O)C(c1ccc([N+](=O)[O-])cc1)Nc1ccccc1-3 (stereo unspecified)
Second: Cc1ccc(C2Nc3ccccc3-n3c(-c4ccccc4)c4c(=O)n(C)c(=O)n(C)c4c32)o1 (stereo unspecified)
The survival of the first is lower: 21% for the first, 74% for the second.

Work on `Cc1ccc(C2Nc3cc(C)c(C)cc3-n3c(-c4ccccc4)c4c(=O)n(C)c(=O)n(C)c4c32)o1` (stereo unspecified) yielded a survival of 77%.
